# Source: PubChem (The Scripps Research Institute Molecular Screening Center)
# In the library only some 4.8% were active in any assay of this set; here they are far more common.
# DAX1 inh-1 = NR0B1 (DAX1) inhibition | AID 504766 | hit rate 0.99% among 340,000 | inhibition, % at 6.75 µM | P51843 | HEK293 Gal4-DAX1 luciferase reporter, luminescence;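 active means inhibition above the mean over all tested compounds plus 3 SD, cut at about 4.2% in these data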;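 further: 0% = DAX1-transfected cells with DMSO and 100% = empty-vector control cells with DMSO; inhibition shows as a rise in luminescence from relieved DAX1 repression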
# Target sequence (P51843 207-470 limits assumed): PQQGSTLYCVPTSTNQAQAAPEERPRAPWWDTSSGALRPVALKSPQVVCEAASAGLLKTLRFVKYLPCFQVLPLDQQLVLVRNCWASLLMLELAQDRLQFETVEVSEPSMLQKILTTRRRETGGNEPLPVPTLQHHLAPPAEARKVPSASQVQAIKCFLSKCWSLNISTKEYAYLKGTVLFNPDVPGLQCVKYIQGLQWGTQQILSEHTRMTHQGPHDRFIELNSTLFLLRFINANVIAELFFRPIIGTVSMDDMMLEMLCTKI
# SMARCA2 activ = increases SMARCA2 function in MMTV reporter cells | MG213 cells, MMTV-luciferase reporter, dexamethasone, overnight | activation, % at 9.1 µM | hit rate 1% among 370,000 | AID 652017; in the data active means activation above about 7.8%;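 further: 0% = vehicle wells and 100% = reference activator wells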
# ssDAF12 agonist = activators of S. stercoralis DAF-12 nuclear receptor. activation, % at 6.8 µM. HEK293 ssDAF-12/GRIP1 lit1-tk-luc reporter, luminescence; % of 3 µM dafachronic acid response. hit rate 1% among 370,000. AID 652126;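 active means activation above the mean over all tested compounds plus 3 SD, cut at about 0.9% in these data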;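 further: 0% = DMSO-only wells and 100% = 3 µM delta7-dafachronic acid wells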
# DAX1 inh-2 = blocks DAX1 repression of SF-1 activated StAR promoter | hit rate 1.1% among 370,000 | inhibition, % at 6.8 µM | HEK293T StAR-luciferase reporter, SF-1/DAX-1 repression relief | AID 652010;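 active means inhibition above the mean over all tested compounds plus 3 SD, cut at about 3.6% in these data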;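 further: 0% = DAX-1 cells with DMSO and 100% = cells lacking DAX-1 with DMSO; higher inhibition means more luminescence from relief of DAX-1 repression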
# hgDAF12 agonist = activates the H. glycines DAF-12 receptor ligand-binding domain. activation, % at 6.8 µM. hit rate 1.8% among 370,000. HEK293 GAL4-hgDAF12 UAS-luciferase reporter, agonist luminescence; normalized to butyrate control;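 active means activation above a cutoff set at the mean of all screened compounds plus 3 SD, cut at about 10% in these data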;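 further: 0% = DMSO wells and 100% = sodium butyrate wells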
# hcDAF-12 act = activators of H. contortus DAF-12 nuclear receptor; HEK293 hcDAF-12 lit1-tk-luc reporter, luminescence; 0% DMSO, 100% Δ7-dafachronic acid; activation, % at 6.8 µM; hit rate 1.4% among 370,000; AID 652067;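 active means activation above the mean of all tested compounds plus 3 SD, cut at about 5.5% in these data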;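 further: 100% = response to 3 µM Δ7-dafachronic acid high control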
# Starred values were filed as active, the others as inactive; nt = no result shown.
SMILES,DAX1 inh-1,SMARCA2 activ,ssDAF12 agonist,DAX1 inh-2,hgDAF12 agonist,hcDAF-12 act
O=C(Nc1nccs1)C1(C(=O)C2CC2)CC(c2ccccn2)=NO1 (stereo not drawn),nt,2,1.0*,1,6,3
S=C(NCCc1ccccc1)NC1CCCCCC1,3,2,0,3,11*,3
COCCNC(=O)c1cc2c(c(-c3cccc(C#Cc4ccc(OC)c(OC)c4)c3)n1)[C@H](CCO)N(S(=O)C(C)(C)C)C2 (stereo partly drawn),nt,2,-2,1,-1,-2
CSc1nnc(-c2ccccc2Cl)o1,4,5,-1,0,1,-1
COc1ccc(O)c(C(=O)c2cnc3nc4ccccc4n3c2)c1,2,1,0,0,2,6.1*
O=C(O)CC(C(=O)O)n1nc(-c2ccccc2)cc1-c1ccccc1 (stereo not drawn),1,4,0,1,5,5.8*
O=C(NC(=S)Nc1ccc(N2CCOCC2)cc1)c1ccc2c(c1)OCCO2,-1,-5,0,-1,-2,-4
COC(=O)c1ccc(CNC(=O)c2cc(S(=O)(=O)NCc3ccccc3)ccc2C)cc1,0,-4,-1,-1,3,0
Cc1ccc(S(=O)(=O)N(C)c2ccc(C(=O)NCCc3ccccc3)cc2)cc1,-1,0,0.9*,2,6,1
CCc1ccc2oc(-c3ccc(OC)cc3)cc(=Nc3cccc(C(=O)O)c3)c2c1,-1,0,0,3,13*,6.5*
O=C(Nc1ccc(Br)cn1)c1ccc2nccnc2c1,0,5,0,2,4,1
COc1ccc(NC(=S)N2CCCC2)c(OC)c1,4.6*,0,-1,0,2,1
C[N+]1(CC(=O)Nc2ccc(F)cc2)CCN(C(=O)c2ccco2)CC1,1,-3,-1,-2,1,-2
c1cncc(Nc2nc(-c3cccs3)cs2)c1,2,nt,nt,nt,nt,nt
O=c1cc(-c2ccccc2)oc2ccccc12,6.0*,4,-1,3,7,0
COCCNC(=O)C1(C)CCCN(Cc2ccc(OCc3ccccc3)cc2)C1 (stereo not drawn),nt,-2,-1,-2,-2,-1
COc1ccc(C2C(CC(=O)O)=C(Nc3ccccc3)C(=O)N2c2ccccc2)cc1 (stereo not drawn),1,4,-1,2,4,1
COc1ccccc1CCn1cnc(Cc2ccccc2)c1C(C)C,nt,-2,0,-3,4,-3
Cc1cc(=O)oc2cc(NC(=O)c3ccccc3Cl)ccc12,0,6,0,1,13*,3
O=[N+]([O-])c1cccc(OCCN2CCC(Cc3ccccc3)CC2)c1,5.8*,-1,-2,0,-1,0
CCOC(=O)C1CCN(C(=O)c2cc(COc3ccc(F)cc3F)on2)CC1,2,7,1,3,12*,2
CCOc1cccc(C2C(C(=O)c3ccco3)=C(O)C(=O)N2c2nnc(C)s2)c1 (stereo not drawn),0,0,-1,3,2,2
CNc1ncnc2c1ncn2[C@H]1CN(CCOC)C[C@@H](CO)O1,nt,2,-1,1,-3,4
CCOC(=O)c1ccc(Nc2nc(-c3cccnc3)nc3ccccc23)cc1,-3,1,-2,-2,-2,-3
COCCn1c(SCC(=O)Nc2cc(C)on2)nc2c([nH]c3ccccc32)c1=O,0,-3,-1,0,1,2
SMILES,DAX1 inh-1,SMARCA2 activ,ssDAF12 agonist,DAX1 inh-2,hgDAF12 agonist,hcDAF-12 act
Cc1nnc(SC(C)C(=O)NC2CCCCC2C)n1N (stereo not drawn),4.3*,-1,-1,0,-1,-2
CCOC(=O)N(Cc1ccccc1)Cc1ccc(C(=O)N[C@@H](Cc2ccccc2)C(=O)O)cc1,6.5*,0,-2,0,2,-1
Cc1cc(C)n2c(Nc3ccc4c(c3)OCCO4)c(-c3ccc(F)cc3)nc2n1,nt,3,0,4.3*,6,3
O=C1CCC[C@H]2C[C@H](NCc3ccc(F)cc3F)CC[C@]23CCCN13,nt,nt,0,nt,0,-2
O=C(N/N=C/c1ccc(F)cc1)c1cc(-c2ccc3c(c2)OCO3)n[nH]1,4.6*,2,-1,0,2,1
O=C(Cn1cncn1)N/N=C/c1cccnc1,2,-4,-2,0,2,-1
COc1ccc(S(=O)(=O)n2ccc(-c3cnc(-c4ccccc4)s3)n2)cc1,1,-4,-1,0,3,-2
COc1cccc(NC(=O)C2(C)CCN2C(=O)C2CCCCC2)c1 (stereo not drawn),nt,2,1,0,3,1
CCc1nc2ccccc2n1CC1CC1(Cl)Cl (stereo not drawn),0,1,-2,0,0,0
O=C(Nc1sc2c(c1C(=O)O)CCC2)c1cccs1,2,3,-1,1,4,5.7*
C[C@H](CO)N1C[C@H](C)[C@@H](CN(C)Cc2ccc(Cl)c(Cl)c2)Oc2c(NS(=O)(=O)c3ccc(F)cc3)cccc2C1=O,-1,1,-1,0,-2,0
COCCCNC(=O)C[C@@H]1C[C@@]2(C(=O)OC)CCCCC=C2N(Cc2ccc3c(c2)OCO3)C1=O,nt,-4,-1,2,0,-1
Cc1ccccc1C(=O)NC1CC2CCCC(C1)N2Cc1ccc(Cl)cc1 (stereo not drawn),-1,-1,-1,0,-1,-2
CN(Cc1ccccc1)C(=O)c1cccc(NC(=O)Cc2ccc(NC(=O)C3CCCN(C(=O)C4CCCC4)C3)cc2)c1 (stereo not drawn),1,-1,-1,-2,-1,-3
CC(=O)NNC(=O)c1[nH]c2ccc(Cl)cc2c1-c1ccccc1,5.0*,-3,-1,0,1,-1
Nc1nc(CSC(=S)N2CCOCC2)nc(Nc2ccccc2)n1,5.0*,8,-1,1,1,6.1*
Clc1ccc(CSc2nnc(-c3ccccn3)n2Cc2cccs2)cc1Cl,nt,6,0,4.2*,1,1
Cc1cc(C)c(S(=O)(=O)Nc2nnc(CC(C)C)s2)c(C)c1,4.4*,0,-1,0,1,-2
Cc1cc(C)cc(NC(=O)N2CCc3ccccc3C2)c1,1,2,0,2,5,1
CCN(CC)S(=O)(=O)c1cccc2cc(C(=O)O)c(O)cc12,0,0,-1,0,0,-2
O=C(NCC(c1ccccc1)c1ccccc1)[C@H](Cc1ccccc1)NC1(C(=O)NC2CCCCC2)CCOCC1,nt,nt,-1,nt,0,1
COc1ccc(OC)c(C(=O)N(C[C@H]2CC[C@@H]([C@@H]3CC[C@H](CO)O3)O2)C(C(=O)NC(C)(C)C)c2ccc(-c3ccccc3)cc2)c1 (stereo partly drawn),-2,-5,-1,-1,-1,0
